The source of these data is PubChem BioAssay (NCI).

The nature of the assay: NCI Yeast Anticancer Drug Screen. Data for the wt1 strain (AID 149).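 Note: 0% = growth of vehicle-treated wt1 cultures.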 The settings on record: S. cerevisiae wt1 strain (SPY 50644) growth inhibition, hits give high values. The method, then:
Growth inhibition of yeast strains with defined genetic alterations is measured as a screen for potential anti-cancer activity. Selected strains with alterations in DNA damage repair or cell cycle control were exposed to compounds and growth inhibition was measured relative to vehicle treated controls. The strain used in this assay is wt1

Compounds without any hit were thinned out: in the full panel of roughly 79,000, 15% have a hit. Values without a mark were called inactive. Calls of active or inactive are those of the source. Cut-off read from the data, not from the text of the source: active = growth inhibition above about 70%; inactive = the rest.

Take `COc1cccc2c1C(=O)c1c(O)c3c(c(O)c1C2=O)CC(O)(C(O)CO)CC3OC1CC(N2CCOCC2)C(O)C(C)O1` (stereo not given): the growth inhibition (at 1.2 µM) is 96% (active); the growth inhibition (at 3.7 µM) is 96% (active); the growth inhibition (at 11.0 µM) was 97% (active); the growth inhibition (at 33.0 µM) was 97% (active); the growth inhibition (at 100.0 µM) is 97% (active).

As for `Nc1ccc(F)cc1S`, the growth inhibition reads like this: (at 1.2 µM) -7%; (at 3.7 µM) 1%; (at 11.0 µM) 6%; (at 33.0 µM) 92% (active); (at 100.0 µM) 99% (active).

For `COc1ccc(C(NCCNC(c2ccc(OC)c(OC)c2)c2cc3c(cc2O)OCO3)c2cc3c(cc2O)OCO3)cc1OC` (stereo not given), the growth inhibition is 4% (at 1.2 µM); -2% (at 3.7 µM); 2% (at 11.0 µM); 29% (at 33.0 µM); 99% (active) (at 100.0 µM).

Take `CCOC1Oc2ccccc2-c2nc(N)ncc21` (stereo not given): the growth inhibition was -4% (at 1.2 µM); -1% (at 3.7 µM); 1% (at 11.0 µM); -1% (at 33.0 µM); -14% (at 100.0 µM).

Turning to `CC1SC2(C(=O)Nc3ccc(Cl)cc32)N(c2ccc(Cl)cc2)C1=O` (stereo not given), the growth inhibition runs as follows: (at 1.2 µM) -3%; (at 3.7 µM) -4%; (at 11.0 µM) -3%; (at 33.0 µM) 68%; (at 100.0 µM) 61%.

`COC(=O)Oc1cc(Cl)c(Cl)cc1Cl`: the growth inhibition is -1% (at 1.2 µM); -2% (at 3.7 µM); -3% (at 11.0 µM); -4% (at 33.0 µM); 0% (at 100.0 µM).

Turning to `CCN(CC)CCOc1cc(C)c2cc(Cc3ccccc3)ccc2n1`, the growth inhibition runs as follows: (at 1.2 µM) 0%; (at 3.7 µM) 1%; (at 11.0 µM) -1%; (at 33.0 µM) 3%; (at 100.0 µM) 71% (active).

Consider `Nc1cc(N)c(N=Nc2cccc3c(S(=O)(=O)O)cccc23)cc1N=Nc1cc([N+](=O)[O-])ccc1O`, for which the growth inhibition was 7% (at 1.2 µM); 13% (at 3.7 µM); 7% (at 11.0 µM); 8% (at 33.0 µM); 19% (at 100.0 µM).
